{"source": "PubChem BioAssay (NCATS)", "key": {"[1]": {"test": "Primary qHTS for inhibitors of SARS-S pseudo-typed particle cell entry (AID 1479145); further: nearly all actives have a fitted effect of over 45% in size; further: potency means the concentration at half of the fitted maximal effect", "conditions": "outcome: at 57.1 µM (top of the series) unless noted"}, "[2]": {"test": "Primary qHTS for Huh7 cytotoxicity: counterscreen for inhibitors of MERS-S pseudotyped particle cell entry (AID 1479147)", "conditions": "outcome: at 57.1 µM (top of the series) unless noted"}, "[3]": {"test": "Primary qHTS for Vero E6 cytotoxicity: counterscreen for inhibitors of SARS-S pseudo-typed particle cell entry (AID 1479150)", "conditions": "outcome: at 57.1 µM (top of the series) unless noted"}, "[4]": {"test": "Cytotoxicity counterscreen for inhibitors of SARS-CoV-2 cell entry (AID 1645845); further: nearly all actives have a fitted effect of over 50% in size", "conditions": "outcome: at 57.1 µM (top of the series) unless noted", "in_short": "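ATP-content luminescence (ATPLite 1step, 15 min RT) read after 48 h compound exposure of Expi293F cells stably expressing human ACE2; normalized to cells-only wells and media-only wells.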"}, "[5]": {"test": "Primary qHTS to identify inhibitors of SARS-CoV-2 cell entry (AID 1645846); further: nearly all actives have a fitted effect of over 45% in size; further: potency means the concentration at half of the fitted maximal effect", "conditions": "SARS-CoV-2 pseudovirus cell entry assay, luminescence; activity change, negative = inhibition: at 57.1 µM (top of the series) unless noted", "in_short": "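Inhibition of spike-mediated entry was scored in human ACE2-transfected Expi293F cells. Particles were MLV-pseudotyped with Wuhan-Hu-1 S carrying a 19-aa C-terminal deletion; signal was luciferase after two days, scaled between spike PP and fusion-protein-free PP.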"}, "[6]": {"test": "qHTS Assay for Identification of Small Molecule Agonists for Hypoxia Response Element Signaling Pathway (AID 914; active means well fitted activation curve with a large enough effect in the signal ratio, with a control signal flat, not every such curve was filed as active; the % refers to the signal ratio; further: potency means the concentration at half of the fitted maximal effect)", "conditions": "ME-180 HRE-bla reporter, beta-lactamase ratio, CoCl2, 17 h; activation: stronger effect = higher value", "in_short": "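AC50 values come from titration-series %Activity, taken as the 460/530nm ratio of CCF4 fluorescence (excitation 405nm). CellSensor HRE-bla ME-180 cells were treated 17 hours at 37 C with compound plus an EC50 level of CoCl2.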"}, "[7]": {"test": "qHTS Assay for Identifying Gametocytocidal Compounds (AID 743244; active means well fitted curve in the direction sought with a large enough effect; an effect the other way counts as inactive or inconclusive; further: potency means the concentration at half of the fitted maximal effect)", "conditions": "P. falciparum 3D7 stage III-V gametocytes, alamarBlue, 72 h", "in_short": "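Late gametocytes (III–V), P. falciparum 3D7; 72 h drug, then 24 h alamarBlue; resazurin reduction read by fluorescence.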"}, "[8]": {"test": "Primary qHTS for inhibitors of MERS-S pseudo-typed particle cell entry (AID 1479149); further: potency means the concentration at half of the fitted maximal effect; nearly all actives have a fitted effect of over 60% in size", "conditions": "outcome: at 57.1 µM (top of the series) unless noted"}, "[9]": {"test": "Confirmatory qHTS for VERO E6 Cytotoxicity Assay: Counterscreen for SARS-CoV-2 CPE Assay (AID 1508605); further: nearly all actives have a fitted effect of over 60% in size"}, "[10]": {"test": "Confirmatory qHTS for activators (rescue) of SARS-CoV-2 Cytopathic Effect (CPE) (AID 1508606); further: potency means the concentration at half of the fitted maximal effect; nearly all actives have a fitted effect of over 70% in size"}, "[11]": {"test": "Confirmatory qHTS to identify inhibitors of SARS-CoV-2 cell entry (AID 1645844); further: potency means the concentration at half of the fitted maximal effect; nearly all actives have a fitted effect of over 45% in size", "in_short": "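Luminescence entry read-out after 48 h: spike-pseudotyped MLV particles (Wuhan-Hu-1, 19-aa C-terminal truncation) added to compound-pretreated (1 h) HEK293-ACE2 cells; Data were normalised to bald PP and spike PP wells.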"}, "[12]": {"test": "VSVG counterscreen qHTS to identify inhibitors of SARS-CoV-2 cell entry (AID 1645847); further: potency means the concentration at half of the fitted maximal effect; nearly all actives have a fitted effect of over 65% in size", "in_short": "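Luminescence from a luciferase reporter, normalised to bald particle and VSV-G pseudotyped particle wells, is the read-out. Cells are HEK293 expressing human ACE2, exposed to compound 1 h before a 48 h particle infection at 37 °C.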"}, "[13]": {"biological_target": "Alpha-galactosidase (Coffea arabica) (UniProt Q42656)", "sequence (Q42656 whole entry, looked up)": "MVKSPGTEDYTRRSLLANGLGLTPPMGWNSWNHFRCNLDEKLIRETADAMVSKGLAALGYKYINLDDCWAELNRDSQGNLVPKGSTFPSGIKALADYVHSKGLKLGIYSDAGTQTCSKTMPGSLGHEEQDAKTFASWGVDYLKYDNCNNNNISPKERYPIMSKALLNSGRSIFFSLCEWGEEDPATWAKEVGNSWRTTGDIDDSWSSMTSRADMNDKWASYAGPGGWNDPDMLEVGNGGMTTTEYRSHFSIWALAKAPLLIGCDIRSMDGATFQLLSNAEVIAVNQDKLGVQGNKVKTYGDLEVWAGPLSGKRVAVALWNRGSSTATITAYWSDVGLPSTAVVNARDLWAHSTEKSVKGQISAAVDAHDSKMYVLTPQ", "test": "Counterscreen for Glucocerebrosidase Inhibitors: qHTS Assay for Coffee Bean alpha-Galactosidase at pH 4.5 (AID 957; active means well fitted curve in the direction sought with a large enough effect; an effect the other way counts as inactive or inconclusive)", "in_short": "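Enzyme is added first (2 nM final), then compounds titrated from 0.7 nM to 77 uM, then 80 uM 4-methylumbelliferyl alpha-D-galactopyranoside; after 20 min at room temperature a pH 10 NaOH/glycine stop precedes fluorescence reading at 365/440 nm.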"}, "[14]": {"biological_target": "Alpha-galactosidase (Coffea arabica) (UniProt Q42656)", "test": "Counterscreen for Glucocerebrosidase Inhibitors: qHTS Assay for Coffee Bean alpha-Galactosidase at pH 5.9 (AID 998; active means well fitted curve in the direction sought with a large enough effect; an effect the other way counts as inactive or inconclusive)", "in_short": "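Fluorogenic 4-MU substrate hydrolysis, 80 uM substrate and 2 nM coffee bean alpha-galactosidase, pH 5.9 citrate buffer, 20 min at room temperature, then NaOH/glycine stop. Titration 0.7 nM–77 uM, normalized to no-enzyme and enzyme controls, AC50 via Hill equation.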"}, "[15]": {"test": "Inducers of the Endoplasmic Reticulum Stress Response (ERSR) in human glioma: Validation (AID 504836; active means well fitted curve in the direction sought with a large enough effect; an effect the other way counts as inactive or inconclusive)", "in_short": "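ERSR induction read as luciferase luminescence (Bright-Glo, 10 min at room temperature) in stably transfected human U87-MG glioma cells exposed to compounds for 16 h, using GRP78 as sensor.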"}, "[16]": {"biological_target": "Nuclear receptor subfamily 1 group I member 3 (Homo sapiens) (UniProt Q14994)", "sequence (Q14994 whole entry, looked up)": "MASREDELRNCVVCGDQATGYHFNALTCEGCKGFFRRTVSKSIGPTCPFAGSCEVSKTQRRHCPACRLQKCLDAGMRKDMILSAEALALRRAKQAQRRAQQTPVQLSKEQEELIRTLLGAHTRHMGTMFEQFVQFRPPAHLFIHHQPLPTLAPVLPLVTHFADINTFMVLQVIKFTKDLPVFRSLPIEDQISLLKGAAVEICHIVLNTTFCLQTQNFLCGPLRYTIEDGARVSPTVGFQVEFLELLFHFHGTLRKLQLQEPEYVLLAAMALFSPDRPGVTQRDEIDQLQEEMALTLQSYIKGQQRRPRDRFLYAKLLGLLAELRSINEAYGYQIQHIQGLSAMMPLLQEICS", "test": "Primary qHTS for antagonist of constitutive androstane receptor (CAR) against the NCATS DSHEA and TCM libraries (AID 1794836; active means well fitted curve in the direction sought with a large enough effect; an effect the other way counts as inactive or inconclusive)", "in_short": "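Antagonist mode: CAR reporter luminescence (ONE-Glo) in HepG2-CYP2B6-hCAR cells stimulated with 48 uM CITCO (final) over 24 h at 37 C, compounds titrated; viability read first by CellTiter-Fluor fluorescence.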"}, "[17]": {"test": "KB-8-5-11 P-gp reporter qHTS against the NCATS DSHEA and TCM libraries (AID 1919977; active means well fitted curve in the direction sought with a large enough effect; an effect the other way counts as inactive or inconclusive)", "in_short": "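KB-8-5-11, 500 cells/well, DMEM/10% FBS without colchicine; 4 h attach; cpd titrations, 72 h, 37C/5% CO2; CellTiter-Glo, 30 min RT, luminescence.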"}}, "note": "Inconclusive results are not listed. Entries that show only a call come without a potency. Calls of active or inactive are those of the source. Unless noted, the call rests on the fitted dose curve.", "data": [{"smiles": "CCC[C@H](NC(=O)[C@@H]1[C@H]2CCC[C@H]2CN1C(=O)[C@@H](NC(=O)[C@@H](NC(=O)c1cnccn1)C1CCCCC1)C(C)(C)C)C(=O)C(=O)NC1CC1", "values": [{"measurement": "Potency", "setting": "[1]", "value": "inactive"}, {"measurement": "Potency", "setting": "[2]", "value": "inactive"}, {"measurement": "Potency", "setting": "[3]", "value": "inactive"}, {"measurement": "Potency", "setting": "[4]", "value": "inactive"}, {"measurement": "activity change, negative = inhibition", "setting": "[5]", "value": 0.184, "unit": "%"}]}, {"smiles": "CCN(CC)Cc1cc(Nc2ccnc3cc(Cl)ccc23)ccc1O", "values": [{"measurement": "Potency", "setting": "[6]", "value": "5.01 µM (active)"}, {"measurement": "Potency", "setting": "[7]", "value": "11.2 µM (active)"}, {"measurement": "Potency", "setting": "[1]", "value": "10 µM (active)"}, {"measurement": "Potency", "setting": "[8]", "value": "14.1 µM (active)"}, {"measurement": "Potency", "setting": "[3]", "value": "inactive"}, {"measurement": "Potency", "setting": "[9]", "value": "inactive"}, {"measurement": "Potency", "setting": "[10]", "value": "5.62 µM (active)"}, {"measurement": "Potency", "setting": "[11]", "value": "3.83 µM (active)"}, {"measurement": "Potency", "setting": "[5]", "value": "11.2 µM (active)"}, {"measurement": "Potency", "setting": "[12]", "value": "3.04 µM (active)"}]}, {"smiles": "C=C1/C(=C\\C=C2/CCC[C@]3(C)[C@@H]([C@H](C)CCCC(C)(C)O)CC[C@@H]23)C[C@@H](O)C[C@@H]1O", "values": [{"measurement": "Potency", "setting": "[1]", "value": "inactive"}, {"measurement": "Potency", "setting": "[2]", "value": "inactive"}, {"measurement": "Potency", "setting": "[3]", "value": "inactive"}, {"measurement": "Potency", "setting": "[4]", "value": "inactive"}]}, {"smiles": "Cc1c(OCC(F)(F)F)ccnc1C[S@@](=O)c1nc2ccccc2[nH]1", "values": [{"measurement": "Potency", "setting": "[1]", "value": "inactive"}, {"measurement": "Potency", "setting": "[2]", "value": "inactive"}, {"measurement": "Potency", "setting": "[3]", "value": "inactive"}]}, {"smiles": "CC(C)c1nc(CN(C)C(=O)N[C@@H](CCN2CCOCC2)C(=O)N[C@H](CC[C@H](Cc2ccccc2)NC(=O)OCc2cncs2)Cc2ccccc2)cs1", "values": [{"measurement": "Potency", "setting": "[1]", "value": "inactive"}, {"measurement": "Potency", "setting": "[2]", "value": "inactive"}, {"measurement": "Potency", "setting": "[3]", "value": "inactive"}, {"measurement": "Potency", "setting": "[4]", "value": "inactive"}, {"measurement": "Potency", "setting": "[12]", "value": "21.5 µM (active)"}]}, {"smiles": "Cc1cc(N)c2ccccc2[n+]1CCCCCCCCCC[n+]1c(C)cc(N)c2ccccc21", "values": [{"measurement": "outcome", "setting": "[13]", "value": "inactive"}, {"measurement": "outcome", "setting": "[14]", "value": "inactive"}, {"measurement": "outcome", "setting": "[15]", "value": "inactive"}, {"measurement": "activity change, negative = inhibition", "setting": "[1]", "value": "-2.83% [at 11.4 µM] (inactive)"}, {"measurement": "activity change, negative = cytotoxicity", "setting": "[2]", "value": "1.39% [at 11.4 µM] (inactive)"}, {"measurement": "activity change, negative = cytotoxicity", "setting": "[3]", "value": "-0.518% [at 11.4 µM] (inactive)"}, {"measurement": "activity change, negative = cytotoxicity", "setting": "[4]", "value": "-25.1% [at 11.3 µM] (inactive)"}]}, {"smiles": "CC1(COc2ccc(N3CCC(Oc4ccc(OC(F)(F)F)cc4)CC3)cc2)Cn2cc([N+](=O)[O-])nc2O1", "note": "(stereo not given)", "values": [{"measurement": "Potency", "setting": "[1]", "value": "inactive"}, {"measurement": "Potency", "setting": "[2]", "value": "inactive"}, {"measurement": "Potency", "setting": "[3]", "value": "inactive"}, {"measurement": "Potency", "setting": "[4]", "value": "inactive"}]}, {"smiles": "Nc1nc(Cl)nc2c1ncn2C1CC(O)C(CO)O1", "note": "(stereo not given)", "values": [{"measurement": "Potency", "setting": "[1]", "value": "11.2 µM (active)"}, {"measurement": "Potency", "setting": "[2]", "value": "inactive"}, {"measurement": "Potency", "setting": "[3]", "value": "inactive"}, {"measurement": "Potency", "setting": "[11]", "value": "19.2 µM (active)"}, {"measurement": "Potency", "setting": "[4]", "value": "inactive"}, {"measurement": "Potency", "setting": "[12]", "value": "19.2 µM (active)"}]}, {"smiles": "C=C1CC[C@H](O)CC1=C/C=C1\\CCC[C@]2(C)[C@@H]([C@H](C)/C=C/[C@H](C)C(C)C)CC[C@@H]12", "values": [{"measurement": "Potency", "setting": "[1]", "value": "inactive"}, {"measurement": "Potency", "setting": "[2]", "value": "inactive"}, {"measurement": "Potency", "setting": "[3]", "value": "inactive"}, {"measurement": "Potency", "setting": "[16]", "value": "inactive"}, {"measurement": "Potency", "setting": "[17]", "value": "inactive"}]}, {"smiles": "C=C1CC[C@H](O)C/C1=C\\C=C1/CCC[C@]2(C)[C@@H]([C@H](C)CCCC(C)C)CC[C@@H]12", "values": [{"measurement": "Potency", "setting": "[1]", "value": "inactive"}, {"measurement": "Potency", "setting": "[2]", "value": "inactive"}, {"measurement": "Potency", "setting": "[12]", "value": "24.1 µM (active)"}, {"measurement": "Potency", "setting": "[16]", "value": "inactive"}, {"measurement": "Potency", "setting": "[17]", "value": "inactive"}]}, {"smiles": "CN(C)CC/C=C1\\c2ccccc2CSc2ccccc21", "values": [{"measurement": "Potency", "setting": "[1]", "value": "20 µM (active)"}, {"measurement": "Potency", "setting": "[2]", "value": "inactive"}, {"measurement": "Potency", "setting": "[3]", "value": "inactive"}, {"measurement": "Potency", "setting": "[9]", "value": "inactive"}, {"measurement": "Potency", "setting": "[4]", "value": "inactive"}, {"measurement": "Potency", "setting": "[5]", "value": "20 µM (active)"}]}]}
